# Data published in PubChem BioAssay (NCATS).
# Where “and” joins values, the source holds several entries; their conditions need not be identical. Equal entries are not always repeated. Inconclusive results are not listed. Entries that show only a call come without a potency. Calls of active or inactive are those of the source. Unless noted, calls follow the shape of the dose curve; as a rule, active = well fitted curve in the direction sought with a large enough effect; inconclusive = small, poorly fitted or top-dose-only effect, or another doubt; inactive = no such curve, though single readings can be large; an effect the other way counts as inactive or inconclusive.
# Assays:
# [1] = biological target: Thyroid hormone receptor beta (Homo sapiens) (UniProt P10828); experiment: qHTS assay for small molecule agonists of thyroid hormone receptor beta signaling (AID 588545; calls by dose curve)
# Sequence of Thyroid hormone receptor beta (Homo sapiens) (P10828 whole entry, looked up): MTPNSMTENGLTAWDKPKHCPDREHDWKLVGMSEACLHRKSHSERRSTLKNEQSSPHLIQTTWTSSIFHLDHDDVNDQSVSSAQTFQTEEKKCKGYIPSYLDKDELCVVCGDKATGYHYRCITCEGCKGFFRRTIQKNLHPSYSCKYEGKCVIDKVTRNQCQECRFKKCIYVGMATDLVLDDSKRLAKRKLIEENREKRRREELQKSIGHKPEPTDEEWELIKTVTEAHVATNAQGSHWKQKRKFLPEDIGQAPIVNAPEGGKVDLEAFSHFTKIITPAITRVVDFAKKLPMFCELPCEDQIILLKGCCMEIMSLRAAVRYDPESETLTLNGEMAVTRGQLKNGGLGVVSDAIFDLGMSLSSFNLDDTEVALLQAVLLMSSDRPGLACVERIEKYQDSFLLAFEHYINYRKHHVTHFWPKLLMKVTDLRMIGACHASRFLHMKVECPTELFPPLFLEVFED
# Outline: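 TR-UAS-bla-GripTite HEK 293 cells in medium with 2% charcoal/dextran FBS, 0.1 mM NEAA and 1 mM sodium pyruvate were treated with titrated compounds for 18 hrs at 37 C. Beta-lactamase reporter was read with CCF4 dye (ex 405, em 460/530 nm); EC50 from Hill fits.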
# [2] = qHTS assay for small molecule antagonists of retinoid X receptor alpha signaling (AID 588546; active = well fitted inhibition curve with a large enough effect in the signal ratio, with a control signal flat, not every such curve was filed as active; the % refers to the signal ratio;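 also: cells stimulated with 9-cis-retinoic acid as agonist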); conditions: HEK293T RXRa-UAS-bla, beta-lactamase ratio, antagonist mode; measured here: W530 green channel, cytotoxicity proxy
# Outline: (§1)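 Beta-lactamase reporter inhibition, read as CCF4 fluorescence ratio (ex 405, em 460/530 nm) after 2 h at RT. HEK293T UAS-bla cells, 2500/well, were stimulated with 9-cis-RA at 500 or 100 nM final alongside test compound for 18 h at 37 C.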
# [3] = biological target: Retinoic acid receptor RXR-alpha (Homo sapiens) (UniProt P19793); experiment: as above; conditions: HEK293T RXRa-UAS-bla, beta-lactamase ratio, antagonist mode
# Sequence of Retinoic acid receptor RXR-alpha (Homo sapiens) (P19793 whole entry, looked up): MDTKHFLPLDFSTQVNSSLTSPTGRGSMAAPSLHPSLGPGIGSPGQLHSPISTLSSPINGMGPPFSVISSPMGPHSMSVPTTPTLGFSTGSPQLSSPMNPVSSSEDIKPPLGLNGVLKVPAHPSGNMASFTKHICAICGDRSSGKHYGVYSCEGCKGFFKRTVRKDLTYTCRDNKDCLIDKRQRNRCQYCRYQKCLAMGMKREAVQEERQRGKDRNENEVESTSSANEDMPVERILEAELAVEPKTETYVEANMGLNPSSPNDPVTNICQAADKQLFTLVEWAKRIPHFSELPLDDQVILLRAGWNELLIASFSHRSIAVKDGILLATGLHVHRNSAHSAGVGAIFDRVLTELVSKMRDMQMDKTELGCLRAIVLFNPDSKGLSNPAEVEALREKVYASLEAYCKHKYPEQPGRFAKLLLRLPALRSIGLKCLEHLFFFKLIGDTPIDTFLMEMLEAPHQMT
# Outline: as §1
# [4] = biological target: Thyroid hormone receptor beta (Homo sapiens) (UniProt P10828); experiment: qHTS assay for small molecule antagonists of thyroid hormone receptor beta signaling (AID 588547; active = well fitted inhibition curve with a large enough effect in the signal ratio, with a control signal flat, not every such curve was filed as active; the % refers to the signal ratio;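 also: cells stimulated with 0.4 nM T3 agonist during compound exposure; series mostly up to about 77 µM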); conditions: TR-UAS-bla HEK293, beta-lactamase ratio, antagonist mode, 18 h
# Outline: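 Inhibition of T3-driven (0.4nM final) beta-lactamase reporter activity was measured over 0.59 nM to 92 uM compound after 18 h at 37 C. The cells were GripTite HEK293 TR-UAS-bla in charcoal/dextran-stripped serum, with CCF4 ratio read-out and IC50 from Hill fits.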
# [5] = biological target: Voltage-gated inwardly rectifying potassium channel KCNH2 (Homo sapiens) (UniProt Q12809); experiment: qHTS Assay for Small Molecule Inhibitors of the Human hERG Channel Activity (AID 588834);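 also: top concentration of the series differs between compounds; lower thallium flux fluorescence means stronger hERG block; nearly all actives have a fitted effect of over 50% in size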
# Sequence of Voltage-gated inwardly rectifying potassium channel KCNH2 (Homo sapiens) (Q12809 whole entry, looked up): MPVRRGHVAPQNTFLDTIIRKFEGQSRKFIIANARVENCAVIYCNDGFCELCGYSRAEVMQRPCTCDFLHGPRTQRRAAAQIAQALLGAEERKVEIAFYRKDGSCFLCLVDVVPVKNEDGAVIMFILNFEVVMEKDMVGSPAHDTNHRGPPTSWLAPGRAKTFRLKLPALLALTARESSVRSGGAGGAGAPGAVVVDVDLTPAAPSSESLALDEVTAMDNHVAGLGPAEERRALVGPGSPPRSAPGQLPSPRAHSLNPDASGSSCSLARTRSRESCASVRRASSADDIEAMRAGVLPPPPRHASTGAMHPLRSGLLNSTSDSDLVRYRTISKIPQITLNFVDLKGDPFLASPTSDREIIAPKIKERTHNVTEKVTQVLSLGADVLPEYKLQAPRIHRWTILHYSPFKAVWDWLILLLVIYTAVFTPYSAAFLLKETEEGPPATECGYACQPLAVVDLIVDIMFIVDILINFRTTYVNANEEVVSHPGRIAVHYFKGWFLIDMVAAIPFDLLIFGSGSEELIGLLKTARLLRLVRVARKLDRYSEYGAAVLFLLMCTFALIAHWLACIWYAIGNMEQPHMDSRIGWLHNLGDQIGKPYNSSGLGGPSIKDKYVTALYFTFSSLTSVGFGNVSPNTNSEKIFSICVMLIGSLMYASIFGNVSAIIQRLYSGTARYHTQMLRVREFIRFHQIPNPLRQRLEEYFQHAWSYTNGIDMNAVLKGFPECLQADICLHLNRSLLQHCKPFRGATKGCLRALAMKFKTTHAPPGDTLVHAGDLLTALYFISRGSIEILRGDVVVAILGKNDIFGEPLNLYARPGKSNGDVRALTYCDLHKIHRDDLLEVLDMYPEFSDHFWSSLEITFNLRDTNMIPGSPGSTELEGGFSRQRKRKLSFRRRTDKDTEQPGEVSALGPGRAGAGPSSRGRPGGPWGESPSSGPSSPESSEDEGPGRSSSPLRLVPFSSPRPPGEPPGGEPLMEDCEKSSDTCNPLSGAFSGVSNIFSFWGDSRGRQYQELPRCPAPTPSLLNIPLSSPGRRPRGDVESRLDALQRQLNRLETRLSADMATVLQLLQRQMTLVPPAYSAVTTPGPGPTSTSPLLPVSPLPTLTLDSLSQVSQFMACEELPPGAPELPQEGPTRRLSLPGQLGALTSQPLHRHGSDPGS
# Outline: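 In hERG-transduced U2OS cells, dye-loaded for 1 hr at room temperature in dark, test compounds incubated 10 min at 37 °C before thallium stimulation. AC50 values derived by Hill modelling of concentration-response.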
# [6] = biological target: Luciferin 4-monooxygenase (Photinus pyralis) (UniProt P08659); experiment: Biochemical firefly luciferase enzyme assay for NPC (AID 624030);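 also: purified P. pyralis luciferase at 10 nM with luciferin and ATP substrate; series mostly up to about 59 µM; nearly all actives have a fitted effect of over 70% in size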
# Sequence of Luciferin 4-monooxygenase (Photinus pyralis) (P08659 whole entry, looked up): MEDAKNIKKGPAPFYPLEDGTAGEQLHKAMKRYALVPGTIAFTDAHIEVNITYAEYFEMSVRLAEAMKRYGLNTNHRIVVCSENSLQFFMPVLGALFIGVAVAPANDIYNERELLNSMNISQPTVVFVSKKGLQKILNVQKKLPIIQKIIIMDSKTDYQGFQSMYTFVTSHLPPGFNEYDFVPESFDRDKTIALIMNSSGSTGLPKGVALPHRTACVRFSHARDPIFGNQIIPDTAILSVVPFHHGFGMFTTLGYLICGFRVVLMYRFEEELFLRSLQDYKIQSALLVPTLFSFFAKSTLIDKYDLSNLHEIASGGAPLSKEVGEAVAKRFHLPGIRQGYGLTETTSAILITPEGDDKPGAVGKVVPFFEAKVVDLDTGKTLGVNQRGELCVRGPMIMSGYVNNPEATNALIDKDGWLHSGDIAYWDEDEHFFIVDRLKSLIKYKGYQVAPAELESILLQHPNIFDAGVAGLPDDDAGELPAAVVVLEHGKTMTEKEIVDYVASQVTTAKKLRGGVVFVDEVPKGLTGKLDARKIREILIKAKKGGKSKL
# Outline: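 Direct inhibition of firefly luciferase enzyme (10 nM final, 50 mM Tris Acetate) assessed by luminescence within 5 minutes. Percent activity scaled between DMSO and PTC124 positive control, with concentration-effect curves classified by fit quality and response.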
# [7] = qHTS assay for small molecule agonists of the antioxidant response element (ARE) signaling pathway (AID 651741; active = well fitted activation curve with a large enough effect in the signal ratio; the % refers to the signal ratio)
# Outline: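 Agonist activity is measured as ARE-driven beta-lactamase expression in a stable HepG2 reporter line, using 16 h compound treatment at 37 C and a FRET substrate fluorescence readout after 2 h.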
# [8] = qHTS assay for small molecule activators of the p53 signaling pathway (AID 651743; active = well fitted activation curve with a large enough effect in the signal ratio, not every such curve was filed as active; the % refers to the signal ratio; also: series mostly up to about 92 µM); conditions: HCT-116 p53RE-bla, beta-lactamase FRET ratio, 16 h; activation: stronger effect = higher value
# Outline: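 A beta-lactamase reporter under p53 response element control, stably carried by HCT-116 cells, reported pathway activation. Test compounds were applied for 16 hours at 37 C, and fluorescence was measured 2 hours after adding the B/G FRET substrate.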
# [9] = qHTS assay for small molecule activators of the nuclear factor-kappa B (NF-kB) signaling pathway (AID 651749; active = well fitted activation curve with a large enough effect in the signal ratio; the % refers to the signal ratio; also: series mostly up to about 77 µM); conditions: NF-kB-bla ME-180 cells, beta-lactamase FRET ratio, 16 h; activation: stronger effect = higher value
# Outline: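 FRET-based beta-lactamase detection in ME-180 cells reports NF-kB response-element-driven transcription following overnight (16 hr) compound treatment.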
# [10] = biological target: Tumor necrosis factor (Homo sapiens) (UniProt P01375); experiment: qHTS assay to identify small molecules that stimulate Tumor Necrosis Factor-alpha (TNF-alpha) secretion (AID 651757; active = well fitted curve in the direction sought with a large enough effect in the signal ratio; the % refers to the signal ratio)
# Sequence of Tumor necrosis factor (Homo sapiens) (P01375 whole entry, looked up): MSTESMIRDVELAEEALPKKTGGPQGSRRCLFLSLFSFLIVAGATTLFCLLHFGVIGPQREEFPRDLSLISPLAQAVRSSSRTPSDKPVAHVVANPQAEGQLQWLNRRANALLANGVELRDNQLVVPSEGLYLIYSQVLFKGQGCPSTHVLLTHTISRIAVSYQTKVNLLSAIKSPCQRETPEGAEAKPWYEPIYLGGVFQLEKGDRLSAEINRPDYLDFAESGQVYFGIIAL
# Outline: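 THP-1 cells, 3000/well; compound 17 hrs, 37 C; add cryptate/XL665 anti-TNF-alpha antibody pair; 3 hr RT; TR-FRET (HTRF) read of secreted TNF-alpha. Quantitative HTS format.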
# [11] = qHTS assay for environmental chemicals that activate the Aryl hydrocarbon Receptor (AhR) signaling pathway (AID 651777); conditions: 1A2-DRE human hepatoma cells, luciferase, 24 h; activation: stronger effect = higher value; also: nearly all actives have a fitted effect of over 15% in size
# Outline: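 Reporter gene assay: hepatoma cells with DRE/CYP1A2-luciferase, 24 hr compound incubation at 37 C, 5% CO2, luminescence after One-Glo (30 min, RT).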
# [12] = biological target: Peroxisome proliferator-activated receptor alpha (Homo sapiens) (UniProt Q07869); experiment: qHTS assay for small molecule agonists of the peroxisome proliferator-activated receptor alpha (PPARalpha) signaling pathway (AID 651778); conditions: PathHunter PPARalpha complementation, chemiluminescence, 6 h; stronger effect = higher value
# Sequence of Peroxisome proliferator-activated receptor alpha (Homo sapiens) (Q07869 whole entry, looked up): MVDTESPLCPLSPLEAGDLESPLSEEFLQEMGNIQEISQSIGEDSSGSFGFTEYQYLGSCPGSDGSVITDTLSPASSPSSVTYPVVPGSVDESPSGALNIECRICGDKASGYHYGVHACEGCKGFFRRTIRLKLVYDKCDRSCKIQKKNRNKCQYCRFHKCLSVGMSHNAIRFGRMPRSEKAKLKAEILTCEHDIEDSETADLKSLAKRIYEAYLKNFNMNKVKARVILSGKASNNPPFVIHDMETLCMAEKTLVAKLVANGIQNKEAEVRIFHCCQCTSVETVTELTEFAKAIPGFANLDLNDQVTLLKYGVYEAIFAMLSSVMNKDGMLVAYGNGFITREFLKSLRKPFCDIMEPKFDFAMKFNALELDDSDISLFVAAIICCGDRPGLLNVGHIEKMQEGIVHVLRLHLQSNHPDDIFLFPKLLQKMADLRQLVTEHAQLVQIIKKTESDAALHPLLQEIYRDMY
# Outline: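 Chemiluminescence from complemented enzyme reported PPARalpha activation in cells after 6 hr of compound treatment at 37 C. The detection reagent was incubated for 60 min at room temperature, and compounds were scored as agonists.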
# [13] = biological target: Nuclear receptor ROR-gamma (Homo sapiens) (UniProt P51449); experiment: qHTS assay for small molecule antagonists of the retinoid-related orphan receptor gamma (ROR-gamma) signaling pathway (AID 651802);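 also: CHO cells with doxycycline-induced ROR-gamma expression; luciferase reporter luminescence driven by ROR response element; series mostly up to about 92 µM; nearly all actives have a fitted effect of over 60% in size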
# Sequence of Nuclear receptor ROR-gamma (Homo sapiens) (P51449 whole entry, looked up): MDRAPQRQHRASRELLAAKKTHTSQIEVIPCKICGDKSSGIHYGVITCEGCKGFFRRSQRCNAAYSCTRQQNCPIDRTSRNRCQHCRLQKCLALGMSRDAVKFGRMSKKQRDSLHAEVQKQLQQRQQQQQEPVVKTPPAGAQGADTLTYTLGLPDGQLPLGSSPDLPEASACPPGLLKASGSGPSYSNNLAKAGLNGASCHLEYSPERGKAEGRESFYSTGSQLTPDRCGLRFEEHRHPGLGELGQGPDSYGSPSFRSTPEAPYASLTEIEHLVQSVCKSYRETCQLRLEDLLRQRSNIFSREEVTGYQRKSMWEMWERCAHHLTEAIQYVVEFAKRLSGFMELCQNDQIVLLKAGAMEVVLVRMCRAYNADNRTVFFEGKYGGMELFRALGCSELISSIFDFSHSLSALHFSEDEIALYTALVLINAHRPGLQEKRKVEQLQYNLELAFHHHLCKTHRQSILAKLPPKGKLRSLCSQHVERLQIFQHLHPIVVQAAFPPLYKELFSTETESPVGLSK
# Outline: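 Luciferase read-out: ONE-Glo luminescence after 30 min at room temperature, following 16hr doxycycline induction at 37C, 5% CO2 of CHO cells with TET-inducible ROR and RORE-LUC reporter; decreased luminescence = reduced reporter activity.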
# [14] = qHTS assay for small molecule agonists of the antioxidant response element (ARE) signaling pathway measured by Nrf2-dependant transcriptional activity (AID 720636; active = well fitted curve in the direction sought with a large enough effect in the repeat runs; an effect the other way counts as inactive or inconclusive;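 also: HepG2 cells with an ARE-driven luciferase reporter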)
# Outline: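 Nrf2-dependent transcription is measured in ARE-luc HepG2 cells: compound is applied for 16 hr at 37 C after a 6 hr attachment period, and luciferase activity is quantified by luminescence using ONE-Glo.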
# [15] = qHTS assay for small molecule antagonists of the retinoid-related orphan receptor gamma (ROR-gamma) signaling pathway - cell viability counter screen (AID 720652; active = well fitted curve in the direction sought with a large enough effect in the repeat runs; an effect the other way counts as inactive or inconclusive;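 also: CHO reporter cells with doxycycline-induced ROR-gamma expression; series mostly up to about 92 µM; compound exposure lasted 16 hr before ATP read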)
# Outline: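 CHO RORE-LUC/TET-ROR line, 1,000 cells/well, 37 C 5% CO2 5 hr; cpd or DMSO + doxycycline induction, 16 hr. CellTiter-Glo, 30 min RT, luminescence = ATP content.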
# [16] = qHTS assay for small molecule agonists of the antioxidant response element (ARE) signaling pathway measured by Nrf2-dependant transcriptional activity - cell viability counter screen (AID 720653; active = well fitted curve in the direction sought with a large enough effect in the repeat runs; an effect the other way counts as inactive or inconclusive); conditions: ARE-bla HepG2 viability, CellTiter-Glo ATP luminescence, 16 h; max response: stronger effect = lower value
# Outline: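 Cytotoxicity counter screen: intracellular ATP quantified by CellTiter-Glo luminescence in the same ARE-bla HepG2 plates, after 16 h compound exposure and a 2 h beta-lactamase substrate step.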
# [17] = qHTS Assay for Identifying Gametocytocidal Compounds (AID 743244);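 also: actives lower the fluorescent signal which means gametocytes are killed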; conditions: P. falciparum 3D7 stage III-V gametocytes, alamarBlue, 72 h; max response: stronger effect = lower value
# Outline: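 P. falciparum 3D7 stage III–V gametocytes (20,000 cells/well) were exposed to compounds for 72 h at 37 °C, 5% CO2. AlamarBlue was then added for 24 h; decreased resorufin fluorescence (Ex 525/Em 598 nm) indicated loss of viability.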
# [18] = qHTS assay for cell viability of HEK293 cells (AID 743288); conditions: ATP luminescence (CellTiter-Glo), 18 h; max response: stronger effect = lower value; also: nearly all actives have a fitted effect of over 50% in size
# Outline: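 After 18 h compound exposure at 37 C, parental HEK293 cells (2,000/well) are lysed with CellTiter-Glo and luminescence is read following 30 min at room temperature.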
# [19] = qHTS assay for cell viability of the p53RE-bla HCT-116 cell line (AID 743292); also: nearly all actives have a fitted effect of over 55% in size
# Outline: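 ATP-based luminescence, 16 h compound exposure at 37 C, p53RE-bla HCT-116 cells at 4,000/well.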
# [20] = P-glycoprotein substrates identified in KB-8-5-11 adenocarcinoma cell line, qHTS therapeutic library screen (AID 1346987); also: series mostly up to about 44 µM; nearly all actives have a fitted effect of over 65% in size
# Outline: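 In this qHTS, P-gp-rich KB-8-5-11 cells received library compounds across a concentration range. Viability was quantified by luminescence after 72 h at 37 degree C.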
# [21] = biological target: Cytochrome P450 2D6 (Homo sapiens) (UniProt P10635); experiment: Cytochrome P450 family 2 subfamily D member 6 (CYP2D6) small molecule antagonists: luciferase biochemical (cell-free) qHTS assay (AID 1645840; active = well fitted curve in the direction sought with a large enough effect in the repeat runs; an effect the other way counts as inactive or inconclusive; also: series mostly up to about 57 µM; nearly all actives have a fitted effect of over 55% in size)
# Outline: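 P450-Glo CYP2D6 system: proluciferin substrate converted by enzyme to luciferin, read by luminescence proportional to activity. Enzyme-substrate mix with compound 10 min at room temperature, then NADPH regeneration 1 h before detection reagent.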
# [22] = biological target: Cytochrome P450 2C9 (Homo sapiens) (UniProt P11712); experiment: Cytochrome P450 family 2 subfamily C member 9 (CYP2C9) small molecule antagonists: luciferase biochemical (cell-free) qHTS assay (AID 1645842; active = well fitted curve in the direction sought with a large enough effect in the repeat runs; an effect the other way counts as inactive or inconclusive; also: series mostly up to about 57 µM; nearly all actives have a fitted effect of over 55% in size)
# Sequence of Cytochrome P450 2C9 (Homo sapiens) (P11712 whole entry, looked up): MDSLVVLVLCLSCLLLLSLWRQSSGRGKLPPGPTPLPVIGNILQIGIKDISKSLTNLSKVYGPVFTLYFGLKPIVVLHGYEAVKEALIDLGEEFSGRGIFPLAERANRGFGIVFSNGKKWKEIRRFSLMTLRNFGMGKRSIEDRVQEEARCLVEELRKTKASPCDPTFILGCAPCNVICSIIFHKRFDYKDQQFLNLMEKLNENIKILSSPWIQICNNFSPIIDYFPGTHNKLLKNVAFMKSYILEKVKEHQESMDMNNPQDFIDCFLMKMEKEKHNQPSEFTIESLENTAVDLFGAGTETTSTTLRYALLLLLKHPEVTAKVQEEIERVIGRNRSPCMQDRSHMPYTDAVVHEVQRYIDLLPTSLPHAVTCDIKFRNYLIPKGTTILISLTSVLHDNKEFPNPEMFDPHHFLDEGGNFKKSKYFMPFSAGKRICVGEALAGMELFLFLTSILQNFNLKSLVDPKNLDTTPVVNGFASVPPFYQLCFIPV
# Outline: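 P450-Glo CYP2C9 system: proluciferin substrate with enzyme in mix containing 0.4% BSA, 10 min at room temperature, then NADPH regeneration solution added and incubated 1 h at 37C. Detection reagent stopped reaction; luminescence read after 20 min as RLU.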
# KB-3-1 = experiment: Cytotoxic Profiling of Annotated Libraries Using Quantitative High-Throughput Screening (AID 1296008); conditions: Five cell lines viability, CellTiter-Glo ATP luminescence, 48-72 h; max response: stronger effect = lower value; also: nearly all actives have a fitted effect of over 60% in size
# Outline: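 Cytotoxicity was measured as CellTiter-Glo ATP luminescence, read after 10 min at room temperature. Compound treatment of the cells lasted 48 or 72 hr at 37 degrees Celsius in a qHTS format.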
# [23] = biological target: Nuclear receptor subfamily 1 group I member 2 (Rattus norvegicus) (UniProt Q9R1A7); experiment: qHTS assay for small molecule activators of the rat pregnane X receptor (rPXR) signaling pathway (AID 651751; call rule not given here); conditions: rPXR reporter cells, luciferase (One-Glo), 24 h
# Sequence of Nuclear receptor subfamily 1 group I member 2 (Rattus norvegicus) (Q9R1A7 whole entry, looked up): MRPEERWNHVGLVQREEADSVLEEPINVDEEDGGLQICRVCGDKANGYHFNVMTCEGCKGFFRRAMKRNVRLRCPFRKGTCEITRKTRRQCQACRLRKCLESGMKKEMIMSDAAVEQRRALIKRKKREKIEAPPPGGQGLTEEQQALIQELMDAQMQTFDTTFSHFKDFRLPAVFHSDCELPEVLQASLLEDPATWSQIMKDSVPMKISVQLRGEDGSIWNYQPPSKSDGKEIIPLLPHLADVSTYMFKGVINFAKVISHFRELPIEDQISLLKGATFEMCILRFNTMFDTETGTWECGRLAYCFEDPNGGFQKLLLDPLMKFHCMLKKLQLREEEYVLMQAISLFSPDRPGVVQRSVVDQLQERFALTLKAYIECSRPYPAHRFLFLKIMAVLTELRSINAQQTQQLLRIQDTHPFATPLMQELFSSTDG
# [24] = qHTS assay for small molecule activators of the human pregnane X receptor (PXR) signaling pathway (AID 720659; call rule not given here)
compound,measurement,setting,value
COC(=O)c1ccccc1C(=O)OC,Potency,[1],inactive
same,max response,[2],-2.9%
same,max response,[3],2.81% (inactive)
same,activity change % (negative = inhibition),[4],0.995% (inactive) and 14.6% (inactive)
same,Potency,[5],inactive
same,Potency,[6],inactive
same,Potency,[7],inactive
same,activation,[8],-1.52% (inactive) and -1.95% (inactive)
same,activation,[9],-0.143% (inactive) and 1.34% (inactive)
same,outcome,[10],inactive
same,activation,[11],1.37% (inactive) and 0.566% (inactive)
same,max response,[12],0.0123% (inactive) and 4.21% (inactive)
same,Potency,[13],inactive
same,Potency,[14],inactive
same,outcome,[15],inactive
same,max response,[16],8.24% (inactive) and 6.8% (inactive)
same,max response,[17],-14.6% (inactive)
same,max response,[18],-1.85% (inactive) and 5.33% (inactive)
same,outcome,[19],inactive
same,Potency,[20],inactive
same,Potency,[21],inactive
same,Potency,[22],inactive
same,max response,KB-3-1,3.72% (inactive)
same,max response,[23],5.6% (inactive) and 2.87% (inactive)
same,outcome,[24],inactive
